JMJD2A Tudor inh: inhibitors of human JMJD2A Tudor domain; O75164; AlphaScreen JMJD2A-Tudor / H3K4me3 peptide binding; Potency, µM (titrated, usually from 114 µM), without a hit: at the top dose activity change, negative = inhibition, actives largely listed as inhibitors; 390,000 tested, 4.4% active; AID 504339; further: potency means the concentration at half of the fitted maximal effect; on the % scale 0 is the no-effect control and ±100 the full control effect; nearly all actives have a fitted effect of over 50% in size
G9a block: inhibitors of human histone lysine methyltransferase G9a; G9a H3K9 monomethylation, AlphaScreen, 2 h; Q96KQ7; 350,000 tested, 8.8% active; Potency, µM (titrated, usually from 102 µM), inactives show at the top dose activity, negative = inhibition, actives largely listed as inhibitors; AID 504332; further: potency means the concentration at half of the fitted maximal effect; on the % scale 0 is the no-effect control and ±100 the full control effect; nearly all actives have a fitted effect of over 75% in size
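Enzyme 20 nM + cpd, 15 min RT; add b-H3K9 pep 500 nM / SAM 20 uM; 2 h RT; anti-H3K9me1 Ab 0.5 ug/mL + SA donor / anti-rabbit acceptor beads 20 ug/mL each, 10 min; AlphaScreen read.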
PLK1 PBD inh: PLK1 (human) polo-box domain binding inhibition. P53350. Plk1 PBD binding of FITC phosphopeptide, fluorescence polarization. Potency, µM, for inactives: max response, negative = inhibition, usual class: inhibitors. 360,000 tested, 2.8% active. AID 720504; further: potency means the concentration at half of the fitted maximal effect; series mostly up to about 57 µM; on the % scale 0 is the no-effect control and ±100 the full control effect; nearly all actives have a fitted effect of over 65% in size
Target sequence (P53350 whole entry, looked up, the tested form may be a part): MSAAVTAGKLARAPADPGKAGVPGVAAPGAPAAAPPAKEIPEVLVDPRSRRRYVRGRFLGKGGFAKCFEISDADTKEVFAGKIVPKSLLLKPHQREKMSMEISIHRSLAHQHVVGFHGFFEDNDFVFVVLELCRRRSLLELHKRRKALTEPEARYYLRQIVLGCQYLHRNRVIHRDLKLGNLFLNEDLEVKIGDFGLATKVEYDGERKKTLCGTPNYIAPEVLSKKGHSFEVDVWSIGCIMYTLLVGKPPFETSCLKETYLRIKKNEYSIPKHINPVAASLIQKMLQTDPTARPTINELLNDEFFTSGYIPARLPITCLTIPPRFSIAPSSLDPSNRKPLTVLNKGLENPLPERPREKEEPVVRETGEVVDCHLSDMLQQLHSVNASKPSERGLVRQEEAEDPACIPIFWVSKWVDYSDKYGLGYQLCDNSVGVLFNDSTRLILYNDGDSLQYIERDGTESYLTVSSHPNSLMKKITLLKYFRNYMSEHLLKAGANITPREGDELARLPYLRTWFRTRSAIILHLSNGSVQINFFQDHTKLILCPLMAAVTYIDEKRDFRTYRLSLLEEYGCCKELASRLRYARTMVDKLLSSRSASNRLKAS
PI5P4K alpha inh: blocks human PI5P4K alpha kinase activity; max response, %; AID 652105; P48426; 330,000 tested, 1.2% active; PI5P4Kalpha enzyme, ADP-Glo luminescence, 60 min; active compounds read low; active means max response of -50% or lower; inconclusive means between -30% and -50%; inactive means -30% or higher; further: value at the top dose of about 77 µM; on the % scale 0 is the no-effect control and ±100 the full control effect
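Quantitative HTS of the MLSMR library against PI5P4Kalpha with substrate. ATP added last at 5 microM final; room temperature, 60 minutes. Remaining ATP depleted, ADP converted and read as luminescence.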
BAZ2B inh: BAZ2B (human) inhibition; 360,000 tested, 4.4% active; Q9UIF8; AlphaScreen BAZ2B-H3K14Ac peptide displacement; Potency, µM (top dose mostly 114 µM), for inactives: at the top dose activity change, negative = inhibition, actives largely listed as inhibitors; further: potency means the concentration at half of the fitted maximal effect; on the % scale 0 is the no-effect control and ±100 the full control effect; nearly all actives have a fitted effect of over 60% in size
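BAZ2B 50 nM plus b-H3(5-23)K14Ac 50 nM, PBS pH 7.4/0.01% Tween-20, 30 min RT; compound added (max 110 uM), 30 min RT; streptavidin donor/Ni-chelate acceptor beads 10 ug/mL final, 20 min dark; AlphaScreen read.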
HP1b chromo inh: blocks HP1-beta chromodomain binding to methylated histone tails; AlphaScreen HP1-beta / biotin-H3K9me3 peptide binding; 390,000 tested, 0.56% active; Potency, µM (doses to about 114 µM), without a hit: at the top dose activity change, negative = inhibition, usual class: inhibitors; P83916; AID 540317; further: potency means the concentration at half of the fitted maximal effect; nearly all actives have a fitted effect of over 70% in size
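Compound inhibition of the preformed complex between 50 nM HP1-beta and 50 nM biotinylated H3K9me3 peptide was read by AlphaScreen. Buffer was PBS pH 7.4 with 0.01% Tween-20. Incubations ran 30 min at room temperature, with 10 ug/mL donor/acceptor beads.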
Starred values were filed as active, the others as inactive; ? = inconclusive; nt = not tested or not shown; [ ] = remark or other dose. Rows were chosen to be rich in hits. Some 12% of all compounds tested hit in one or more screens of this group. Unless noted, the call rests on the fitted dose curve; in most records, active means well fitted curve in the direction sought with a large enough effect; inconclusive means small, poorly fitted or top-dose-only effect, or another doubt; inactive means no such curve, though single readings can be large; an effect the other way counts as inactive or inconclusive.

SMILES	JMJD2A Tudor inh	G9a block	PLK1 PBD inh	PI5P4K alpha inh	BAZ2B inh	HP1b chromo inh
COC(=O)c1sccc1NC(=S)Nc1cccc(F)c1	-2%	nt	-3%	11	-7%	40%
Cc1cc(NC2CCCCC2)nc(-n2nc(C)cc2C)n1	nt	38%[59 µM]	nt	nt	nt	nt
COc1ccccc1-n1c(SCC(=O)c2ccc(O)cc2O)nc2cc([N+](=O)[O-])ccc21	25µM*	?	-15%	-27	?	-17%
Cc1cccc(-n2ccnc2SCC(=O)Nc2cccc(S(=O)(=O)NC3=NCCC3)c2)c1C	-23%	40µM*	-19%	0	-12%	14%
CCC1CCc2nc3sc(C(=O)Nc4cccc(C(F)(F)F)c4)c(N)c3cc2C1 (stereo not given)	-4%	-26%[59 µM]	nt	nt	6%	30%
Cc1ccc(/C=C2/Sc3ccccc3N(CC(=O)NCC3CCCO3)C2=O)cc1 (stereo not given)	-26%	-15%	-12%	1	-3%	36%
Cn1cnc(S(=O)(=O)N2CCC(C(=O)NCc3ccccc3Cl)CC2)c1	-3%	4%[59 µM]	nt	nt	-1%	46%
CCNC(=S)N/N=C(\C)c1ccc2c(c1)OCCO2	-34%	17%[59 µM]	-2%	?	?	-20%
COCCCN(Cc1ccco1)C(=O)c1cc2c(s1)-c1ccccc1OC2	48%	66%[59 µM]	nt	nt	89%	87%
O=C(N/N=C/C(Cl)=C/c1ccc([N+](=O)[O-])cc1)C(=O)Nc1cccc(C(=O)O)c1	?	?	-7%	0	56µM*	7%
COc1ccc(-c2nc(S(=O)(=O)c3ccc(C)cc3)c(NCc3ccccc3)o2)cc1	?	11µM*	nt	nt	-27%	16%
O=C(C(Cc1ccccc1)n1cccc1)N1CCCCC1 (stereo not given)	-27%	?	-12%	5	-34%	3%
Cc1ccc(C)c(N2CCN(C(=O)Cn3ncc4c([nH]c5ccc(C)cc54)c3=O)CC2)c1	25%	71µM*	3%	-2	-11%	35%
O=C(CCCc1nc2ccccc2s1)Nc1nccs1	-11%	40µM*	-25%	-7	-2%	23%
Cc1c(NC(=S)N/N=C\c2ccccc2O)c(=O)n(-c2ccccc2)n1C	40µM*	10%[59 µM]	-8%	-6	3.2µM*	38%
O=C(Nc1ccccc1)c1ccc(-c2ccccc2Cl)o1	8%	50µM*	-15%	-1	-4%	25%
CCNC(=O)C1(C)CCN(C(=O)c2cccc(C(F)(F)F)c2)C1 (stereo not given)	nt	nt	-5%	8	nt	nt
O=C1CC(c2ccccc2)CC(O)=C1C=Nc1ccccc1O (stereo not given)	-8%	29%	1%	-3	-30%	41%
Cc1ccc(NS(=O)(=O)c2ccc(NC(=O)C(C)Sc3ccc(Cl)cc3)cc2)c(C)c1 (stereo not given)	-35%	-8%[59 µM]	30µM*	5	10%	-2%
O=C(CN1C(=O)NC2(CCCCCC2)C1=O)NCc1ccc(Cl)cc1	-14%	nt	2%	-5	nt	12%
CCOC(=O)c1[nH]c(C)c(/C(O)=C2\C(=O)C(=O)N(CCN(C)C)C2c2ccco2)c1C (stereo not given)	?	-41%[12.7 µM]	-1%	1	-36%	23%
C=CCO/N=C/C1C(=O)CC(C)(C)CC1=O	10µM*	35µM*	-9%	-3	?	1%
Cc1ccc(CNC(=O)C2CCN(c3nn4cc(-c5ccc(F)cc5)nc4s3)CC2)cc1	-15%	1%[59 µM]	nt	nt	2%	-11%
COc1ccc(NC(=O)/C(Cl)=C(/Cl)S(=O)(=O)Cc2ccccc2)cn1	-20%	?	5.3µM*	0	-2%	37%
CN(Cc1ccccc1)C(=O)COc1ccc(Br)cc1Cl	28%	131%	4%	2	55%	82%
SMILES	JMJD2A Tudor inh	G9a block	PLK1 PBD inh	PI5P4K alpha inh	BAZ2B inh	HP1b chromo inh
O=C(NC1CCCCC1)C(Cc1ccccc1)NS(=O)(=O)c1cccs1 (stereo not given)	-15%	-2%	-8%	nt	-3%	19%
CCCCCc1c2c(cc(O)c1C(=O)O)OC(=O)c1c(cc(OC)cc1C(=O)CCCC)O2	-31%	-12%[59 µM]	27µM*	?	79µM*	22%
Cc1ccc(-c2cc(-c3ccc(C)o3)nc(N)c2C#N)cc1	32µM*	2µM*	13µM*	-90*	71µM*	?
COc1ccc(N2CCN(C(c3cc(OC)ccc3OC)c3nnnn3CC3CCCO3)CC2)cc1 (stereo not given)	79µM*	14µM*	-29%	9	50µM*	0%
O=[N+]([O-])c1cccc(C2Nc3cccc4cccc(c34)N2)c1	50µM*	16µM*	-22%	-18	35µM*	?
S=c1[nH]nc(COc2ccccc2)n1/N=C/c1cccc(Br)c1	?	8.9µM*	30µM*	-1	-29%	-5%
Cc1cc(NC(=O)c2ccco2)ccc1NC(=O)c1ccco1	-11%	4%	-13%	2	-11%	37%
COc1ccc(CN2CCN(C(=O)c3ccc4c(c3)CCC4)CC2)cc1OC	-23%	nt	-16%	-6	nt	7%
COC(=O)C(CC(C)C)NC(=O)CSc1nc(-c2ccccc2)c(C#N)c(=O)[nH]1 (stereo not given)	4%	-26%[12.7 µM]	-13%	-4	2%	39%
CCCCCCCn1c2c(c(=N)c3c1CCC3)CCCC2	1%	45µM*	-1%	-8	?	24%
CC(C)(C)c1ccc(/C=N/Nc2nncn2N)cc1	-10%	40µM*	3%	-1	-8%	27%
O=C(Nc1ccc2nc(-c3cccs3)[nH]c2c1)c1ccco1	0%	?	0%	-12	1%	42%
NS(=O)(=O)c1ccc(N=Nc2ccc(=O)[nH]c2O)cc1	35µM*	-31%[2.33 µM]	27µM*	-80*	45µM*	50µM*
O=C(Nc1ccccc1)c1ccc(-c2ccccc2C(F)(F)F)o1	13%	45µM*	-4%	-6	7%	82%
NC(=O)c1c(NC(=O)C2CCCO2)sc2c1CCC2 (stereo not given)	-24%	7%	-4%	nt	3%	13%
O=C(O)c1cccc(Nc2ccc([N+](=O)[O-])c3nonc23)c1	-12%	71µM*	9%	-16	?	?
Cc1ccc(-c2cc(-c3ccc4c(c3)OCO4)c(C#N)c(N)n2)o1	7%	?	-24%	nt	nt	33%
N#Cc1cccc(-c2nc(NCc3cccnc3)c3ccccc3n2)c1	nt	2%[0.501 µM]	nt	nt	nt	nt

Screens (PubChem)
